Hits are enriched below; roughly 1.2% of the tested compounds scored in any of these assays.
KCNH2 3.1 inh: KCNH2 3.1 (human) potassium channel inhibition; U2OS KCNH2 3.1, thallium flux FluxOr; stronger effect = lower value; activity change, % (tested at about 1.8 µM); 0.95% of 340,000 active;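 active = maximum activity change below -70%; inconclusive = maximum activity change from -70% to -50%; inactive = maximum activity change above -50%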;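 note: thallium influx rate constant from kinetic fluorescence after stimulation buffer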
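FluxOr-based Tl+ influx in U2OS cells transduced with KCNH2 3.1 virus; rate constants normalized to DMSO controls.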
KAT2A inh: blocks human GCN5L2 histone acetyltransferase; Potency, µM (series often up to 58.9 µM), without a hit: at the highest dose activity change, negative = inhibition, actives largely listed as inhibitors; Q92830; AID 504327; GCN5L2 HAT assay, ThioGlo1 CoA-SH fluorescence; 0.21% of 390,000 active; note: potency is the fitted concentration of half-maximal effect
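Free CoA generated was detected with ThioGlo1 (50uM) fluorescence at Ex340nm/Em540nm, read immediately and after 20 min at room temperature. Enzyme, 20 nM in HEPES pH 7.5 buffer, saw compounds 15 min before adding 75uM H3(1-25) peptide and 70uM acetyl-CoA.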
KCNH2 WT inh: blocks the wildtype human KCNH2 potassium channel; Q12809; U2OS, BacMam KCNH2, thallium flux FluxOr; stronger effect = lower value; activity change, % at 1.84 µM; 0.37% of 340,000 active; AID 720551;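 active = maximum activity change below -70%; inconclusive = maximum activity change between -70% and -50%; inactive = maximum activity change above -50%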
Target sequence (Q12809 whole entry, looked up): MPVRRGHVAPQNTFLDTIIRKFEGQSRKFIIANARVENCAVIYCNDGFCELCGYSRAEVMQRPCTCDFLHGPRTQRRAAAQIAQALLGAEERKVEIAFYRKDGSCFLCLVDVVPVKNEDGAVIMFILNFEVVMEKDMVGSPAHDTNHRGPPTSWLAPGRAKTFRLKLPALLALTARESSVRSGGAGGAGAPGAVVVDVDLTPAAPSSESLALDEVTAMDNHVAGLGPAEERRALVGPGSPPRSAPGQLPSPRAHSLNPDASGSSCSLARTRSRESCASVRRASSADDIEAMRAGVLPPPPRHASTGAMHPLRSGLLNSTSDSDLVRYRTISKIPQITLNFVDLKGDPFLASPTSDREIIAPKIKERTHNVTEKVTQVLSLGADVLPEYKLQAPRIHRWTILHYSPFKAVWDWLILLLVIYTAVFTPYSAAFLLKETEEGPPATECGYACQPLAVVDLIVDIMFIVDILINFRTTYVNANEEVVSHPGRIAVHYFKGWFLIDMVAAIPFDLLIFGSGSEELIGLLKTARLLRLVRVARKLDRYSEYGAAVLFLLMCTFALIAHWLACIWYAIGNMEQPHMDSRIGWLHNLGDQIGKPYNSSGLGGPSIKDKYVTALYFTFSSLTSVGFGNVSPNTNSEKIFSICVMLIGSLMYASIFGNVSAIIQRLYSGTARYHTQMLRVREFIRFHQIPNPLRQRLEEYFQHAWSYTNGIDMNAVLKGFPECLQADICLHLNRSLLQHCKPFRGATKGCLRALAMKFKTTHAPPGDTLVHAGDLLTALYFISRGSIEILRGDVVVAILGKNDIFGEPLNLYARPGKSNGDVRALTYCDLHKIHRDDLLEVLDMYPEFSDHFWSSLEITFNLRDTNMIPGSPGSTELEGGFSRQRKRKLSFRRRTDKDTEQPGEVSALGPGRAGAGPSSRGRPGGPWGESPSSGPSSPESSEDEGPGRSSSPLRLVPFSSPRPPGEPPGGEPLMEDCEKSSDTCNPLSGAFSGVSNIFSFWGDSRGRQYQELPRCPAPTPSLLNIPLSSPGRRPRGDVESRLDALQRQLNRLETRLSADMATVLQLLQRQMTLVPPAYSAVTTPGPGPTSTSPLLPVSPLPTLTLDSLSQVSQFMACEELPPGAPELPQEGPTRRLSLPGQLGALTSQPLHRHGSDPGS
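U2OS cells were transduced with wild-type KCNH2 virus (2.03 x 10^8 / mL) for 4 h at room temperature, then cultured overnight at 37 C. Thallium flux was read with FluxOr dye. Rate constants were normalized to DMSO controls.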
RGS4 inh: inhibitors of human regulator of G protein signaling 4. Potency, µM (titrated, usually from 114 µM), without a hit: at the highest dose activity change, negative = inhibition, usual class: inhibitors. 0.039% of 390,000 active. Transcreener GDP fluorescence polarization, RGS4-accelerated GTP hydrolysis; note: potency is the fitted concentration of half-maximal effect; nearly all actives have a fitted effect of over 75% in size
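MLSMR compounds (23 nl, pin-transferred) preincubated 10 min at room temperature with a 500nM (2x) first reagent, then RGS4 at 900nM (2x) plus Transcreener GDP mix added; fluorescence polarization (620/688 nm) read before and after 90 min at 30 °C.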
Pin1 inhibitor: inhibitors of human Pin1 | Q13526 | Pin1 FP peptide displacement, HiFluor488, 10 min | Potency, µM (highest dose often 115 µM), for inactives: at the top dose activity, negative = inhibition, usual class: inhibitors | 0.009% of 390,000 active | AID 504891; active = well fitted inhibition curve with a large enough effect in the polarisation, with a control signal flat, not every such curve was filed as active; inconclusive = small, poorly fitted or top-dose-only effect, or effect the other way, or a change in a side signal; inactive = no such curve, though single readings can be large or run the other way; the % refers to the polarisation; note: potency is the fitted concentration of half-maximal effect
Tb PGK inh: inhibitors of T. brucei phosphoglycerate kinase. P07378. PGK/GAPDH coupled, Kinase-Glo luminescence, 60 min. Potency, µM (highest dose often 57.5 µM), for inactives: top-dose activity change, negative = inhibition, actives largely listed as inhibitors. 0.043% of 380,000 active. AID 602233; note: potency is the fitted concentration of half-maximal effect; nearly all actives have a fitted effect of over 60% in size
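Luminescent ATP detection (Kinase-Glo Plus) follows a 60-minute room-temperature incubation, with wells lacking PGK as controls. Buffer: 100 mM TEA (pH 7.6), 5 mM MgCl2, 0.01% Tween-20. Coupling enzyme GAPDH (100 nM final) supplies unstable 1,3-BPG in-well.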
Starred values were filed as active, the others as inactive. Unless noted, calls come from the whole dose curve; as a rule, active = well fitted curve in the direction sought with a large enough effect; inconclusive = small, poorly fitted or top-dose-only effect, or another doubt; inactive = no such curve, though single readings can be large; an effect the other way counts as inactive or inconclusive. % is set by controls: 0 for no effect and ±100 for the full control effect.

What do the screens show for `CCCN(CCC)CCNC(=O)CCC(=O)Nc1ccc2nc(N3CCOCC3)cc(C)c2c1`?
KCNH2 3.1 inh: -174*; KAT2A inh: -5%; KCNH2 WT inh: 3; RGS4 inh: -5%; Pin1 inhibitor: 5%; Tb PGK inh: -8%

Results for Cc1nn(-c2ccc(N3CCCC3)nn2)c(C)c1CCC(=O)NCc1ccccc1F ?
KAT2A inh: -2%; RGS4 inh: 24%; Pin1 inhibitor: -12%; Tb PGK inh: 7%

Results for COCCn1c(=O)c(CCc2ccccc2)nc2cnc(N(C)C)nc21 ?
KAT2A inh: -11%

Results for O=C(Nc1ccccc1)c1ccc(Br)c(S(=O)(=O)N2CCCCC2)c1 ?
KAT2A inh: 1%; RGS4 inh: -24%; Pin1 inhibitor: 9%; Tb PGK inh: -1%

How did CC(C)NC(=O)Cn1nc(N2CCN(c3ccccc3)CC2)ccc1=O do in these assays?
KAT2A inh: 1%; RGS4 inh: -17%; Pin1 inhibitor: 0%; Tb PGK inh: -11%

How did O=C(NCc1ccccn1)c1ccccc1OCc1ccccc1Cl do in these assays?
KCNH2 3.1 inh: 5; KCNH2 WT inh: 7; Tb PGK inh: -4%

How did Cc1cc(F)ccc1NC(=O)Cn1cc(S(=O)(=O)NC(C)C)c(S(=O)(=O)NC(C)C)c1 do in these assays?
KAT2A inh: 26%; RGS4 inh: -24%; Pin1 inhibitor: 1%; Tb PGK inh: -8%

How did Cc1ccc(C(=O)Nc2ccccc2N2CCCCC2)cc1[N+](=O)[O-] do in these assays?
KCNH2 3.1 inh: -83*; KAT2A inh: 19%; KCNH2 WT inh: -7; RGS4 inh: 15%; Pin1 inhibitor: 4%; Tb PGK inh: 1%

How did Cc1cccc(C)c1Nc1nnc(SCC(=O)NC(=O)c2cccn2C)s1 do in these assays?
KCNH2 3.1 inh: -10; KAT2A inh: 19%; KCNH2 WT inh: -6; RGS4 inh: inconclusive; Pin1 inhibitor: 2%; Tb PGK inh: 2%

Results for COC(=O)c1ccc(OCC(O)CN2CCN(C(=O)c3ccco3)CC2)c(OC)c1 (configuration not stated) ?
KCNH2 3.1 inh: -85*; KAT2A inh: -1%; KCNH2 WT inh: 2; RGS4 inh: 1%; Pin1 inhibitor: 4%; Tb PGK inh: -1%

What do the screens show for `COc1ccccc1[C@@H]1C(c2cccc(Cl)c2)=NN(c2ccccc2)[C@H]1C(=O)N1CCOC1=O`?
KCNH2 3.1 inh: -15; KAT2A inh: 20µM*; KCNH2 WT inh: 1; RGS4 inh: -18%; Pin1 inhibitor: 12%; Tb PGK inh: 0%

What do the screens show for `CSc1nc(N)c2ncn([C@H]3O[C@H](COP(=O)(O)OP(=O)(O)O)[C@@H](O)[C@@H]3O)c2n1`?
KAT2A inh: -8%; RGS4 inh: inconclusive

How did Cc1cc(N2CCN(c3nc(-c4ccccc4)cs3)CC2)c2ccccc2n1 do in these assays?
KCNH2 3.1 inh: -79*; KAT2A inh: -5%; KCNH2 WT inh: -35; RGS4 inh: -10%; Pin1 inhibitor: 3%; Tb PGK inh: -2%

Results for Cc1ccc(C(=O)N/C(=C\c2ccco2)C(=O)NCCCn2ccnc2)cc1 ?
KCNH2 3.1 inh: inconclusive; KAT2A inh: -11%; KCNH2 WT inh: -21; RGS4 inh: -6%; Pin1 inhibitor: -1%; Tb PGK inh: inactive

What do the screens show for `O=C(Nc1ccc(Br)cc1)/C(=C/c1cccc([N+](=O)[O-])c1)NC(=O)C1CCCCC1`?
KCNH2 3.1 inh: -90*; KAT2A inh: -6%; KCNH2 WT inh: -97*; RGS4 inh: 7%; Pin1 inhibitor: 6%; Tb PGK inh: -8%

What do the screens show for `COc1ccccc1NC(=O)CSc1nnc(CCC(=O)Nc2ccccc2F)n1C`?
KCNH2 3.1 inh: -8; KAT2A inh: 35µM*; KCNH2 WT inh: -17; RGS4 inh: 21%; Pin1 inhibitor: 2%; Tb PGK inh: -9%

Assay outcomes deposited in PubChem by National Center for Advancing Translational Sciences (NCATS).
